Source: PubChem
Cruzain inh noDet – qHTS Assay for Promiscuous and Specific Inhibitors of Cruzain (without detergent); purified cruzain, Z-FR-AMC fluorescence, no detergent; Potency, µM, usual class: inhibitors; 200,000 tested, 2.3% active; further: nearly all actives have a fitted effect of over 40% in size
Target sequence (P25779 123-467 limits assumed): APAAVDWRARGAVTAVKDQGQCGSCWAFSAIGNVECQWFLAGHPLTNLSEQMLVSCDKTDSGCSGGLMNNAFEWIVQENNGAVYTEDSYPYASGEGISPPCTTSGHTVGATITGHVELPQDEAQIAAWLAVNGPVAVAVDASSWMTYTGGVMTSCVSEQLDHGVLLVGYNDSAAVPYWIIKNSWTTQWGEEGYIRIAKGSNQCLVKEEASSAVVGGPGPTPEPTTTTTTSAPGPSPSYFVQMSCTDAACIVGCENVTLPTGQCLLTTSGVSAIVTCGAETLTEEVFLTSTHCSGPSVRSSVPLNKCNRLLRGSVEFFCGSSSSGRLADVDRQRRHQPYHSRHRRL
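Purified cruzain at 1.5 nM, pre-incubated 15 min with compound at room temperature in 100 mM sodium acetate pH 5.5, 5 mM DTT, 0.00005% Triton X-100. Reaction started with 2 uM Z-FR-AMC; AMC fluorescence increase over 60 s gives rate.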
Cruzain Triton – qHTS Assay for Promiscuous and Specific Inhibitors of Cruzain (with detergent) | Cruzipain (Trypanosoma cruzi), P25779 | purified cruzain, Z-FR-AMC fluorescence, 0.01% Triton | Potency, µM, actives largely listed as inhibitors | 200,000 tested, 0.43% active | AID 1478, 2009; further: nearly all actives have a fitted effect of over 40% in size
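In this qHTS format, compounds are incubated with 1.5 nM cruzain for 15 min at room temperature before 2 uM Z-FR-AMC is added. Release of AMC is followed at 360/450 nm, and progress is taken as the 60 s fluorescence difference.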
Large screens that a line does not name were inactive. Hits are enriched below; roughly 2.4% of the tested compounds scored in any of these assays. The call rests on the fitted dose curve; in most records, active means well fitted curve in the direction sought with a large enough effect; inconclusive means small, poorly fitted or top-dose-only effect, or another doubt; inactive means no such curve, though single readings can be large; an effect the other way counts as inactive or inconclusive.

COc1ccccc1N1CCN(S(=O)(=O)c2ccccc2F)CC1	none
CCOc1ccc(CNC(=O)Cn2cc3c(n2)-c2c(oc(C(=O)N4CCOCC4)c2C)CC3)cc1	Cruzain inh noDet inconclusive
CCn1cc2nc(SCc3ccc(F)cc3)n(CCc3ccccc3)c(=O)c2n1	Cruzain inh noDet inconclusive
Cc1ccc(OCc2ccc(C(=O)Nc3nccs3)o2)cc1C	none
Cc1cccc(C2=NN(c3ccccc3)[C@@H](C(=O)N3CCOC3=O)[C@@H]2c2ccc([N+](=O)[O-])cc2)c1	Cruzain inh noDet inconclusive
O=C(Cn1c(=O)n(Cc2ccco2)c(=O)c2oc3ccccc3c21)Nc1ccc(F)c(Cl)c1	none
Cc1ccc(S(=O)(=O)c2cn(CC(=O)Nc3ccccc3)c3cc4c(cc3c2=O)OCO4)cc1	Cruzain inh noDet 1µM
CCOC(=O)c1nn(-c2cccc(OC)c2)c2nc(Nc3ccccc3)cc(=O)n12	Cruzain inh noDet inconclusive
COc1cc(-c2ccno2)ccc1S(=O)(=O)N1CCN(c2ccc(F)cc2)CC1	none
COc1cc(/C=c2\sc3n(c2=O)CCCN=3)ccc1O	none
Cc1cccc(N2CCN(S(=O)(=O)c3cc(C(=O)Nc4ccc(Oc5ccccc5)cc4)ccc3F)CC2C)c1 (stereo not drawn)	none
COc1cc([N+](=O)[O-])ccc1NC(=O)N1CCC2(CC1)Nc1ccccc1-n1cccc12	Cruzain inh noDet 25µM
CCOC(=O)c1ccc(NC(=O)CC2C(=O)N(c3ccc(C)cc3)C(=O)N2C2CCCC2)cc1 (stereo not drawn)	none
Cc1cc(N)ccc1-n1c(C)ccc1C	none
O=C(CSc1nc(=O)n(Cc2ccncc2)c2c1CCC2)Nc1ccccc1	none
COc1ccc2c(c1)C(=O)[C@H](OC(=O)N[C@H]1CCCc3ccccc31)[C@@H](c1ccc(OC)c(Br)c1)O2	Cruzain inh noDet inconclusive
CCS(=O)(=O)c1ccc(C(=O)N2CCN(c3nc4c(OC)ccc(C)c4s3)CC2)cc1	Cruzain inh noDet inconclusive
Cn1cc(-c2cc3n(n2)CCC(=O)N3CCCC(=O)NCc2ccc(Cl)cc2)c2ccccc21	none
COc1ccc(CCNC(=O)c2ccc3c(c2)CCN3S(C)(=O)=O)cc1OC	none
COc1ccc(OC)c(NC(=O)c2nc(S(=O)(=O)Cc3ccc(F)cc3)ncc2Cl)c1	Cruzain inh noDet inconclusive
Cc1ccc(N2CC(C(=O)Nc3nnc(C)s3)CC2=O)cc1 (stereo not drawn)	none
CCOC(=O)c1c(O)c2c(n(Cc3ccco3)c1=O)CCCC2	none
CCOC(=O)c1ccc(N2CCN(c3ccccc3F)CC2)c(NC(=O)Nc2ccccc2)c1	Cruzain inh noDet inconclusive
COc1ccccc1C(=O)NC1(C(F)(F)F)C(=O)NC(C)=C1C#N (stereo not drawn)	none
Cc1noc(/C=C/c2cccs2)c1S(=O)(=O)N1CCC(C(=O)NCc2ccccc2Cl)CC1	Cruzain inh noDet 13µM
Cn1cc(C(=O)NCc2ccccc2)c(=O)c2cc(S(=O)(=O)N3CCOCC3)ccc21	none
Cc1ccc(N2CC(C(=O)Nc3nnc(SCC(=O)Nc4cc(C)on4)s3)CC2=O)cc1 (stereo not drawn)	Cruzain inh noDet 7.94µM
CN1CCN(c2ccc(Cl)cc2NC(=O)c2ccc(S(=O)(=O)N(C)C)cc2)CC1	none
Cc1cccc(CSc2ccc3nnc(-c4cccs4)n3n2)c1	Cruzain inh noDet 32µM
O=C(CSc1nc2ccccc2o1)Nc1nncs1	none
Cc1ccc(-c2csc(N(CCc3ccccc3)C(=O)COc3ccccc3)n2)cc1	none
Cn1c(=O)cnc2cnc(OCc3ccccc3)nc21	none
Cc1cc2oc(=O)cc(-c3ccccc3)c2c(C)c1-c1sccc1C=O	Cruzain inh noDet inconclusive
Cc1oc2ncnc(N3CCCCC3)c2c1C(=O)NCC1CCN(Cc2cccc(F)c2)CC1	none
Cc1cccc(NC(=O)Cn2c(=O)n(CCc3c[nH]c4ccccc34)c(=O)c3cccnc32)c1	Cruzain inh noDet 25µM
Cc1nc2c(c(C)c1CCC(=O)NCc1ccc(Cl)cc1)c(=O)n(C)c(=O)n2C	none
Cc1ccc(/C=N/N2CCN(Cc3cccc4ccccc34)CC2)s1	Cruzain inh noDet 10µM
COc1ccc(OCC2c3cc(OC)c(OC)cc3CCN2C(=O)COc2ccc(Cl)cc2Cl)cc1 (stereo not drawn)	none
Cc1ccccc1Nc1nnc(SCc2cc([N+](=O)[O-])cc3c2OCOC3)s1	Cruzain inh noDet 13µM
CCOC(=O)C1CCCN(S(=O)(=O)c2ccc3c(c2)CCN3C(=O)CC)C1 (stereo not drawn)	none
COc1cc(NC(=O)c2ccc(C(=O)Nc3cc(OC)c(Cl)cc3OC)cc2)c(OC)cc1Cl	none
CC1(C)C2([N+](=O)[O-])CN3CC1([N+](=O)[O-])CN(C2)C3c1ccccc1 (stereo not drawn)	Cruzain inh noDet 20µM
CCOc1ccc(NC(=O)CCc2c(C)nc3c(c(C)nn3-c3ccccc3)c2C)cc1	none
Cc1ccccc1OCc1nnc(SCC(=O)Nc2ccc3c(c2)oc2ccccc23)n1C	Cruzain inh noDet 20µM
CC(/C=C/c1ccc(O)cc1)=N/O	Cruzain inh noDet 7.94µM, Cruzain Triton 22.4µM
O=C(Cn1c(=O)n(-c2ccccc2)c(=O)c2c3c(sc21)CCC3)c1ccc(Br)cc1	none
CCOC(=O)c1oc2ccc(S(=O)(=O)n3nc(-c4ccc(C)cc4)cc3N)cc2c1C	Cruzain inh noDet inconclusive
CC(C)c1ccc(NC(=O)c2ccc(F)c(S(=O)(=O)N3CCN(c4ccccc4F)CC3)c2)cc1	none
O=C(Nc1ccc2c(c1)CCC2)c1cc(S(=O)(=O)Nc2ccc(F)cc2)c(Cl)cc1Cl	Cruzain inh noDet 20µM
CC(C)c1ccccc1NC(=O)COc1ccc2c(=O)c(Oc3ccc4ccccc4c3)coc2c1	Cruzain inh noDet 32µM
O=C(CN1CCN(c2nc(-c3ccccc3)cs2)CC1)Nc1ccc2c(c1)OCO2	Cruzain inh noDet 25.1µM
CCOC(=O)CNS(=O)(=O)c1ccc(C)cc1	none
O=C1c2cccc(O)c2C(=O)c2c(O)cccc21	none
Cc1ccc(-c2cn3c(n2)sc2cc(C(=O)NC4CCCCCC4)ccc23)c(C)c1	Cruzain inh noDet 10µM
COc1cc2c(=O)n(CCc3ccccc3)c(=O)n(CC(=O)Nc3ccccc3)c2cc1OC	none
COc1ccc(-c2nc(C)c(CCNC(=O)C(=O)Nc3ccccc3F)s2)cc1	none
CCOC(=O)c1cc(-c2ccccc2)sc1NC(=O)C(C)(C)C	none
COc1cc(C2C(C#N)=C(N)Oc3c2ccc2ccccc32)ccc1OCC(=O)Nc1cccc(C)c1 (stereo not drawn)	Cruzain inh noDet 7.9µM
Cc1nc(NC(=O)c2cccc(-c3cc4ccccc4oc3=O)c2)ccc1Br	Cruzain inh noDet 20µM
Cc1cc(-c2csc(NC(=O)c3cccc(S(=O)(=O)N(C)C)c3)n2)c(C)n1-c1ccccc1	Cruzain inh noDet 7.9µM
O=C(NCc1ccccc1)N1CCc2c(sc3c2CCCC3)C1c1ccccc1 (stereo not drawn)	Cruzain inh noDet inconclusive
O=C(Nc1ccccc1N1CCCC1)c1cccc(-c2cc3ccccc3oc2=O)c1	Cruzain inh noDet 25µM
CCN(CC)c1ccc(NC(=O)/C=C/c2cc(Br)ccc2OC)cc1	Cruzain inh noDet 25µM
Cc1sc2nc(CN3CCCC3)nc(N3CCN(S(=O)(=O)c4cccs4)CC3)c2c1C	Cruzain inh noDet 16µM
O=C(NCc1ccc2c(c1)OCO2)c1ccc2c(c1)N(Cc1ccccc1F)C(=O)c1ccccc1S2	Cruzain inh noDet inconclusive
Cc1ccc(C(=O)C(OC(=O)CNS(=O)(=O)c2ccccc2)c2ccccc2)cc1 (stereo not drawn)	Cruzain inh noDet 32µM, Cruzain Triton inconclusive
O=C1NC(=O)c2c1c1c3ccccc3[nH]c1c1[nH]c3ccccc3c21	Cruzain inh noDet 8.9µM
Cc1cccc(-c2nc(SCCCOc3ccccc3Cl)n3[nH]c(=O)cc3n2)c1	Cruzain inh noDet 16µM
Cc1ccc(-c2nnc(NC(=O)c3ccc4c(c3)OCCO4)o2)c(C)c1	none
